# From the supplement of paper PMC9492666
# How the values were obtained:
# HCC1937 = assay: relative cell viability, compound + RSL3, vs DMSO (fraction of DMSO control); higher = less growth inhibition; conditions: 72 h
# MDA-MB-231 = assay: as above; conditions: 72 h
# 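Further: breast cancer cell viability read out with the CCK-8 kit after co-treatment of each compound with the ferroptosis inducer RSL3.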
SMILES,relative cell viability (HCC1937),relative cell viability (MDA-MB-231)
C[C@H](CCC(=O)O)[C@H]1CC[C@H]2[C@@H]3C[C@H](O)[C@@H]4C[C@H](O)CC[C@]4(C)[C@H]3CC[C@]12C [Hyodeoxycholic acid] + COC(=O)c1ccc([C@H]2c3[nH]c4ccccc4c3C[C@H](C(=O)OC)N2C(=O)CCl)cc1 [RSL3],0.829,0.611
CN(C)c1cccc(-c2c3c(=O)n(-c4ccccc4Cl)[nH]c3cc(=O)n2C)c1 + COC(=O)c1ccc([C@H]2c3[nH]c4ccccc4c3C[C@H](C(=O)OC)N2C(=O)CCl)cc1 [RSL3],0.433,0.579
"CC(C)=CCC(O)C1=CC(=O)c2c(O)ccc(O)c2C1=O (single isomer, unassigned; (+)) [(+)-Shikonin] + COC(=O)c1ccc([C@H]2c3[nH]c4ccccc4c3C[C@H](C(=O)OC)N2C(=O)CCl)cc1 [RSL3]",0.0766,0.132
COc1ccc(-c2cc(=O)c3c(O)c(OC)c(OC)c(OC)c3o2)cc1OC + COC(=O)c1ccc([C@H]2c3[nH]c4ccccc4c3C[C@H](C(=O)OC)N2C(=O)CCl)cc1 [RSL3],0.343,0.501
O=C(NN1CCCCC1)c1nn(-c2ccc(Cl)cc2Cl)c(-c2ccc(C#Cc3ccc(C(F)(F)F)cc3)s2)c1CNS(=O)(=O)N1CCCC1 + COC(=O)c1ccc([C@H]2c3[nH]c4ccccc4c3C[C@H](C(=O)OC)N2C(=O)CCl)cc1 [RSL3],0.75,0.345
COc1cc(N2CCN(C)CC2)ccc1Nc1ncc2c(n1)N(C1CCC1)C(=O)N(c1c(C)cccc1C)C2 + COC(=O)c1ccc([C@H]2c3[nH]c4ccccc4c3C[C@H](C(=O)OC)N2C(=O)CCl)cc1 [RSL3],0.334,0.747
CC(C)OC(=O)C(C(=O)OC(C)C)=C1SC=CS1 [Malotilate] + COC(=O)c1ccc([C@H]2c3[nH]c4ccccc4c3C[C@H](C(=O)OC)N2C(=O)CCl)cc1 [RSL3],0.337,0.547
CSc1ccc(C(=O)/C=C/c2cc(C)c(OC(C)(C)C(=O)O)c(C)c2)cc1 [Elafibranor] + COC(=O)c1ccc([C@H]2c3[nH]c4ccccc4c3C[C@H](C(=O)OC)N2C(=O)CCl)cc1 [RSL3],0.83,0.685
COc1ccc(C(=O)/C=C/c2ccccc2)cc1 [4'-Methoxychalcone] + COC(=O)c1ccc([C@H]2c3[nH]c4ccccc4c3C[C@H](C(=O)OC)N2C(=O)CCl)cc1 [RSL3],0.282,0.582
CCOP(=O)(OCC)C(=Cc1cc(C(C)(C)C)c(O)c(C(C)(C)C)c1)P(=O)(OCC)OCC + COC(=O)c1ccc([C@H]2c3[nH]c4ccccc4c3C[C@H](C(=O)OC)N2C(=O)CCl)cc1 [RSL3],0.274,0.448
CC1=C(/C=C/C(C)=C/C=C/C(C)=C/C=C/C=C(C)/C=C/C=C(C)/C=C/C2=C(C)C(=O)[C@@H](O)CC2(C)C)C(C)(C)C[C@H](O)C1=O [Astaxanthin] + COC(=O)c1ccc([C@H]2c3[nH]c4ccccc4c3C[C@H](C(=O)OC)N2C(=O)CCl)cc1 [RSL3],0.562,0.689
Fc1ccc(-c2c3cccc(C(F)(F)F)c3nn2Cc2ccc(F)cc2Cl)cc1 + COC(=O)c1ccc([C@H]2c3[nH]c4ccccc4c3C[C@H](C(=O)OC)N2C(=O)CCl)cc1 [RSL3],0.756,0.578
CNC(=O)c1cccc(NC(=O)N2CCC(Oc3ccccc3Cl)CC2)c1 + COC(=O)c1ccc([C@H]2c3[nH]c4ccccc4c3C[C@H](C(=O)OC)N2C(=O)CCl)cc1 [RSL3],0.895,0.683
O=C(NNc1ccccc1)c1ccncc1 [PluriSln 1] + COC(=O)c1ccc([C@H]2c3[nH]c4ccccc4c3C[C@H](C(=O)OC)N2C(=O)CCl)cc1 [RSL3],0.418,0.656
O=C1/C(=C/c2cccs2)CC/C1=C\c1cccs1 + COC(=O)c1ccc([C@H]2c3[nH]c4ccccc4c3C[C@H](C(=O)OC)N2C(=O)CCl)cc1 [RSL3],0.357,0.49
CCN(CC)CCN(Cc1ccc(-c2ccc(C(F)(F)F)cc2)cc1)C(=O)Cn1c(SCc2ccc(F)cc2)nc(=O)c2c1CCC2 [Darapladib] + COC(=O)c1ccc([C@H]2c3[nH]c4ccccc4c3C[C@H](C(=O)OC)N2C(=O)CCl)cc1 [RSL3],0.0907,0.232
O=C(O)c1cc(F)c2nc(N3[C@@H]4CC[C@H]3C[C@@H](OCc3c(-c5ccccc5OC(F)(F)F)noc3C3CC3)C4)sc2c1 [Tropifexor] + COC(=O)c1ccc([C@H]2c3[nH]c4ccccc4c3C[C@H](C(=O)OC)N2C(=O)CCl)cc1 [RSL3],0.603,0.63

SMILES,relative cell viability (HCC1937),relative cell viability (MDA-MB-231)
Cc1coc2c1C(=O)C(=O)c1c-2ccc2c(C)cccc12 [Tanshinone I] + COC(=O)c1ccc([C@H]2c3[nH]c4ccccc4c3C[C@H](C(=O)OC)N2C(=O)CCl)cc1 [RSL3],0.218,0.305
O=C(ON1C(=O)CCC1=O)N1CCN(C(c2ccc(Cl)cc2)c2ccc(Cl)cc2)CC1 [Cravatt Reagent] + COC(=O)c1ccc([C@H]2c3[nH]c4ccccc4c3C[C@H](C(=O)OC)N2C(=O)CCl)cc1 [RSL3],0.55,0.716
C[C@]12C=CC(=O)N[C@@H]1CC[C@@H]1[C@@H]2CC[C@]2(C)[C@@H](C(=O)Nc3cc(C(F)(F)F)ccc3C(F)(F)F)CC[C@@H]12 [Dutasteride] + COC(=O)c1ccc([C@H]2c3[nH]c4ccccc4c3C[C@H](C(=O)OC)N2C(=O)CCl)cc1 [RSL3],0.53,0.427
CCCCCCCCCc1ccc(B(O)O)cc1 [4-Nonylphenylboronic acid] + COC(=O)c1ccc([C@H]2c3[nH]c4ccccc4c3C[C@H](C(=O)OC)N2C(=O)CCl)cc1 [RSL3],0.546,0.732
COCCNC(=O)Nc1ccc2nc(-c3cccs3)c(-c3cccs3)nc2c1 [Ac-CoA Synthase Inhibitor1] + COC(=O)c1ccc([C@H]2c3[nH]c4ccccc4c3C[C@H](C(=O)OC)N2C(=O)CCl)cc1 [RSL3],0.594,0.566
CC[C@H](C)C(=O)O[C@H]1CCC=C2C=C[C@H](C)[C@H](CC[C@@H]3C[C@@H](O)CC(=O)O3)[C@H]21 [Mevastatin] + COC(=O)c1ccc([C@H]2c3[nH]c4ccccc4c3C[C@H](C(=O)OC)N2C(=O)CCl)cc1 [RSL3],0.707,0.369
CCCc1cc(-c2nc(-c3ccc(C)cc3)cs2)ccn1 [Fatostatin] + COC(=O)c1ccc([C@H]2c3[nH]c4ccccc4c3C[C@H](C(=O)OC)N2C(=O)CCl)cc1 [RSL3],0.269,0.715
CCCCCCCCCCCCCCOc1ccc(C(=O)OCC(=O)N(C)CC(=O)OCC)o1 [Olumacostat Glasaretil] + COC(=O)c1ccc([C@H]2c3[nH]c4ccccc4c3C[C@H](C(=O)OC)N2C(=O)CCl)cc1 [RSL3],0.281,0.278
CC(C)Cc1ccc([C@H](C)C(=O)O)cc1 [Dexibuprofen] + COC(=O)c1ccc([C@H]2c3[nH]c4ccccc4c3C[C@H](C(=O)OC)N2C(=O)CCl)cc1 [RSL3],1.03,0.606
COc1cc(C(C)=O)ccc1O [Acetovanillone] + COC(=O)c1ccc([C@H]2c3[nH]c4ccccc4c3C[C@H](C(=O)OC)N2C(=O)CCl)cc1 [RSL3],0.389,0.594
CC(C)(Oc1ccc(Cl)cc1)C(=O)O [Clofibric acid] + COC(=O)c1ccc([C@H]2c3[nH]c4ccccc4c3C[C@H](C(=O)OC)N2C(=O)CCl)cc1 [RSL3],0.956,0.603
CCC(CC)CC1(C(=O)Nc2ccccc2SC(=O)C(C)C)CCCCC1 [Dalcetrapib] + COC(=O)c1ccc([C@H]2c3[nH]c4ccccc4c3C[C@H](C(=O)OC)N2C(=O)CCl)cc1 [RSL3],0.654,0.684
CC[C@H](C)C(=O)O[C@H]1C[C@H](O)C=C2C=C[C@H](C)[C@H](CC[C@@H](O)C[C@@H](O)CC(=O)O)[C@H]21 [Pravastatin sodium] + COC(=O)c1ccc([C@H]2c3[nH]c4ccccc4c3C[C@H](C(=O)OC)N2C(=O)CCl)cc1 [RSL3],0.77,0.606
CC1=C(C)C(=O)C(C(CCCCCC(=O)O)c2ccccc2)=C(C)C1=O (stereo not drawn) [Seratrodast] + COC(=O)c1ccc([C@H]2c3[nH]c4ccccc4c3C[C@H](C(=O)OC)N2C(=O)CCl)cc1 [RSL3],0.948,0.578
O=C(NCCS(=O)(=O)c1ccc(C(F)(F)F)cn1)c1ccc(Cl)cc1 + COC(=O)c1ccc([C@H]2c3[nH]c4ccccc4c3C[C@H](C(=O)OC)N2C(=O)CCl)cc1 [RSL3],0.362,0.525
CCOC(=O)c1c(NC(=O)CN2CCN(C(=O)c3ccco3)CC2)sc2c1CCC2 + COC(=O)c1ccc([C@H]2c3[nH]c4ccccc4c3C[C@H](C(=O)OC)N2C(=O)CCl)cc1 [RSL3],0.384,0.476
C[C@H](CCC(=O)O)[C@H]1CC[C@H]2[C@@H]3CC[C@@H]4C[C@H](O)CC[C@]4(C)[C@H]3CC[C@]12C [Lithocholic acid] + COC(=O)c1ccc([C@H]2c3[nH]c4ccccc4c3C[C@H](C(=O)OC)N2C(=O)CCl)cc1 [RSL3],0.844,0.649
